These results are taken from PubChem BioAssay AID1159602 (The Scripps Research Institute Molecular Screening Center, 2016).

Among all 22,000 compounds or so, about 220 (1%) were called active. The sample holds actives, similar compounds and a random draw of the others, so the mix is not that of the screen. Rule as the data show it: active = inhibition above about 35%; inactive = the rest.

For this experiment, the target named is Mitogen-activated protein kinase kinase kinase 5 (Homo sapiens) (UniProt Q99683). The experiment is described as follows: ASK1 kinase inhibitors, primary screen, biochemical, AlphaScreen (AID 1159602).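 Also: 0% = median of compound wells and 100% = no enzyme.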 The note with it: AlphaScreen MKK6 phosphorylation by ASK1, luminescence; at 7.44 µM; hits give high values.
Chain of Mitogen-activated protein kinase kinase kinase 5 (Homo sapiens) (Q99683 whole entry, looked up): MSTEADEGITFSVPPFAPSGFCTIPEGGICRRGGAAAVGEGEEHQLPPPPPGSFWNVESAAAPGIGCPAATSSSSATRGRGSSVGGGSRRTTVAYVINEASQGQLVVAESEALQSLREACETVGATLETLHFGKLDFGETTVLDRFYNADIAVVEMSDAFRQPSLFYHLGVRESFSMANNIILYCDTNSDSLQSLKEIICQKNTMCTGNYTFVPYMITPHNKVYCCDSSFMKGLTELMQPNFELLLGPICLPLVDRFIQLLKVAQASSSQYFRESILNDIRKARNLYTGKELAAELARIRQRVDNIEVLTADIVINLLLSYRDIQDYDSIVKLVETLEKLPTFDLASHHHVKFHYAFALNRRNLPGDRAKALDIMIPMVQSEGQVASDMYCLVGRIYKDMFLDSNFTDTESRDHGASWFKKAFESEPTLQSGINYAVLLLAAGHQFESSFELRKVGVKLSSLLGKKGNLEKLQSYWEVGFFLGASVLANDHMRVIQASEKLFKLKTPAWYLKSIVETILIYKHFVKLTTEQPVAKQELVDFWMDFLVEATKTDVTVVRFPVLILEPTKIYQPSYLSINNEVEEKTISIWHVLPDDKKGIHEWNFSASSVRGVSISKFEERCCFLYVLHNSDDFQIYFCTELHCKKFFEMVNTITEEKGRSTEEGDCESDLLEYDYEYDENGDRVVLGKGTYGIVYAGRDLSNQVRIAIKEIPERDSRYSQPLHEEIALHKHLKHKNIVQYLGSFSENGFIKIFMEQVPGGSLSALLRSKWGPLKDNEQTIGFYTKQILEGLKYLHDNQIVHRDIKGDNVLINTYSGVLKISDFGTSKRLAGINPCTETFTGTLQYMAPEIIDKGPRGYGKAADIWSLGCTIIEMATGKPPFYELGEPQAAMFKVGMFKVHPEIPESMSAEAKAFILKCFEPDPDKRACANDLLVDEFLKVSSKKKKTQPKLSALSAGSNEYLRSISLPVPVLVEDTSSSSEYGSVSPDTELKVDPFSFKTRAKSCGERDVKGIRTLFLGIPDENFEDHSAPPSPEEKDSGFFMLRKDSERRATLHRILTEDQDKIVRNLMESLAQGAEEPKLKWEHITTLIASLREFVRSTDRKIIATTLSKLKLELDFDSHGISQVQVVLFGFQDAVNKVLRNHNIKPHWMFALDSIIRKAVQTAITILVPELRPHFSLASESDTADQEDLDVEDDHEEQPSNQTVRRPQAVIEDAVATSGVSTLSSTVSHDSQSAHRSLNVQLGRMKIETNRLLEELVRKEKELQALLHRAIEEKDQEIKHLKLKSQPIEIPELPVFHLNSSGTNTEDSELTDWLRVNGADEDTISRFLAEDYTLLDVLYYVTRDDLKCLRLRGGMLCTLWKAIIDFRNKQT
For the molecule `FC(F)(F)c1ccc(Cn2cnc3c(NCc4nc5ccccc5[nH]4)nc(N4CCOCC4)nc32)cc1`, the inhibition is -1.96% (inactive). To `CCCNc1cc(NC2CCN(Cc3ccccc3)CC2)nc(N)n1` belongs 6.95% (inactive); to `COc1cc2nc(NCc3cccnc3)nc(NCCN3CCOCC3)c2cc1OC`, -7.09% (inactive).

For the molecule `Cc1ncn(-c2ccc(Nc3nccc(N4CCc5[nH]ncc5C4)n3)cc2)n1`, the inhibition was -13.8% (inactive). Take `c1ccc(CN2CCC(Nc3nc(NCc4ccc5c(c4)OCO5)nc4c3ncn4C3CCCCC3)CC2)cc1`: the inhibition was 24.9% (inactive).

For the molecule `FC(F)(F)c1cccc(CNc2ncnc3nc(N4CCOCC4)[nH]c23)c1`, the inhibition was -25.3% (inactive). To `COc1ccc(-c2nc(Nc3cc(OC)c(OC)c(OC)c3)c3ncn(C(C)C)c3n2)cc1` belongs 9.01% (inactive); to `CCCNc1ncnc2c1nc(N1CCN(c3ccccn3)CC1)n2C(C)C`, -14.9% (inactive); to `O=C(Nc1ccc2[nH]ncc2c1)C1CCN(C(=O)[C@H](O)c2cccc(Cl)c2)C1` (stereo not given in full), -11.7% (inactive). To `COc1ccc(CCNc2ncnc3c2nc(Nc2cccc(N(C)C)c2)n3C(C)C)cc1` belongs 27.5% (inactive); to `O=C([C@@H](O)CSc1ccc(Br)cc1)N1CCC(Nc2ccc3[nH]ncc3c2)CC1`, -0.23% (inactive). To `c1ccc(CCCNc2nccc(Nc3ccncn3)n2)cc1` belongs 12.3% (inactive). For `CCN(CC)c1nc(NCCc2ccc(O)cc2)nc(Nc2cc(OC)c(OC)c(OC)c2)n1`, the inhibition was 4.75% (inactive). To `c1ccc(CNc2nc(N3CCN(c4ccccn4)CC3)nc3c2ncn3-c2ccsc2)cc1` belongs 19.3% (inactive). Regarding `COc1ccc(-c2cccc(C(=O)Nc3ccccc3)n2)cn1`, the inhibition is -3.52% (inactive). To `O=C(NCCO)c1ccc2nc(NCCN3CCOCC3)sc2c1` belongs -9.95% (inactive); to `Nc1cccc(-c2nc(NCc3nc4ccccc4[nH]3)c3ncn(Cc4ccc(C(F)(F)F)cc4)c3n2)c1`, -18.3% (inactive). `Nc1nc(NCc2cccc(C(F)(F)F)c2)cc(NCc2ccc3c(c2)OCO3)n1`: the inhibition is -4.13% (inactive).

As to `COc1nc(N)nc(-c2csc3ccccc23)n1`, the inhibition is 2.99% (inactive). As to `COc1ccc(-c2cnc3ccc4ccccc4c3c2)cc1`, the inhibition was -3.77% (inactive).

In the case of `Nc1nc(N2CCN(c3ccccn3)CC2)nc2c1ncn2-c1ccsc1`, the inhibition is 1.87% (inactive). To `COc1cc(Nc2nc(N3CCc4ccccc4C3)nc3c2ncn3-c2ccsc2)cc(OC)c1OC` belongs 6.46% (inactive); to `O=C(NC1CCN(Cc2ccccc2)CC1)c1cc(N2CCCC2CO)nc2ccccc12` (stereo not given), -11.9% (inactive). Turning to `O=C1CCCN1CCCNc1cc(NCc2cccnc2)ncn1`, the inhibition was 2.26% (inactive). Turning to `COc1cc(NC(=O)c2ccnc(N3CCC(N4CCOCC4)CC3)c2)cc(OC)c1OC`, the inhibition is 1.9% (inactive). To `O=C(Cc1cccc(Br)c1)Nc1cnn(-c2cccc(C(=O)Nc3ccc(N4CCOCC4)cc3)c2)c1` belongs -2.11% (inactive); to `Cc1cc(NC2CCN(Cc3ccccc3)CC2)nc(Nc2ccccc2)n1`, 12.7% (inactive); to `O=C(NCCN1CCOCC1)C1CCN(c2ccc(Nc3ccccc3)nn2)CC1`, 6.22% (inactive).

As to `Nc1cccc(-c2cc(Nc3ccccc3)ncn2)c1`, the inhibition is 4.09% (inactive).

Take `COc1ccc(CCNc2cc(C)nc(NCc3ccc4c(c3)OCO4)n2)cc1`: the inhibition was 15.4% (inactive).

As for `COc1ccc(CNc2nc(-c3cccc(OC(F)(F)F)c3)nc3c2ncn3C(C)C)cc1`, the inhibition is -11.1% (inactive).

For `COc1cc(Nc2nc(N3CCc4ccccc4C3)nc3c2ncn3-c2ccccc2)cc(OC)c1OC`, the inhibition is 38.8% (active). Consider `c1ccc(Oc2ccc(Nc3nc(Nc4ccccn4)nc4c3ncn4-c3ccsc3)cc2)cc1`, for which the inhibition was 2.93% (inactive). To `Cc1cc(Nc2ccc(N3CCOCC3)cc2)nc(NCc2ccc3c(c2)OCO3)n1` belongs 37.3% (active). As for `CC(C)n1c(Nc2ccccc2)nc2c(NCc3cccc(C(F)(F)F)c3)ncnc21`, the inhibition was -21.3% (inactive). Take `CC(C)n1cnc2c(NCc3cccc(C(F)(F)F)c3)nc(Nc3ccc(OC(F)(F)F)cc3)nc21`: the inhibition was -3.35% (inactive). On to `O=C(NCc1cccc(C(F)(F)F)c1)c1csc(NCc2ccc3c(c2)OCO3)n1`, for which the inhibition is 8.66% (inactive). Regarding `CNC(=O)c1cc(F)ccc1Nc1cc(Nc2ccc3nc[nH]c3c2)ncc1C(F)(F)F`, the inhibition was -2.41% (inactive). On to `CN(C)c1cccc(Nc2nc3ccc(C(=O)Nc4ccc(N5CCOCC5)cc4)cc3s2)c1`, for which the inhibition was 29% (inactive). With `c1ccc2[nH]c(CNc3ncnc4nc(N5CCC(N6CCOCC6)CC5)[nH]c34)nc2c1` the figure was -21.4% (inactive). With `COc1ccc2c(c1)C[C@H](C(=O)Nc1ccc(-c3cn[nH]c3)cc1N(C)CCN(C)C)NC2` the figure was 5.32% (inactive); with `O=C(Cc1ccc(Br)cc1)N1CCCC(Nc2cccc3cnccc23)C1` (stereo not given), -21.7% (inactive). With `O=C1CCCN1CCCNc1nc(-c2ccccc2)nc2nc[nH]c12` the figure was -3.38% (inactive); with `O=C(NC1CC1)c1ccc(-c2nc(NC3CC3)c3ncn(C4CCCCC4)c3n2)cc1`, -4.59% (inactive); with `CCN(CC)C(=O)C1CCCN(c2nc3ncnc(NCCN4CCOCC4)c3[nH]2)C1` (stereo not given), 1.62% (inactive). Turning to `O=C(NC1CC1)c1ccc(-c2nc(C(=O)NCc3cccc(C(F)(F)F)c3)cs2)cc1`, the inhibition is -7.56% (inactive). To `COc1ccc(CCNc2cc(NCc3cccnc3)nc(N)n2)cc1` belongs -6.16% (inactive); to `CCCNc1nc(-c2ccc(C(=O)N3CCN(C)CC3)cc2)nc2c1ncn2C(C)C`, -4.93% (inactive).

As for `O=C(NCCN1CCOCC1)c1cccc(-c2ccc(N3CCOCC3)nc2)c1`, the inhibition is 1.42% (inactive). With `Cc1cc(Nc2ccccc2)nc(NCc2cccnc2)n1` the figure was -4.25% (inactive); with `COc1cc2nc(Nc3cccc(N(C)C)c3)nc(Nc3cc(OC)c(OC)c(OC)c3)c2cc1OC`, 36.7% (active); with `c1ccc(OCCNc2nc(N3CCC(N4CCOCC4)CC3)nc3c2ncn3-c2ccccc2)cc1`, 8.08% (inactive). With `Fc1cnc(Nc2ccc(N3CCNCC3)cc2)cc1-n1cnc(Nc2ccccc2)n1` the figure was 56.6% (active). To `FC(F)(F)c1cccc(CNc2nc(N3CCN(c4ccccn4)CC3)nc3c2ncn3-c2ccsc2)c1` belongs 40.9% (active); to `CN1CCN(c2nc(C3COc4ccccc4O3)nc3ccc(-c4cn[nH]c4)cc23)CC1` (stereo not given), 41.7% (active). As to `COc1cc2nc(Nc3nccc4ccccc34)nc(Nc3ccccc3)c2cc1OC`, the inhibition was -29.2% (inactive). In the case of `CNC(=O)c1ccccc1Nc1ccnc(Nc2ccc(N3CCOCC3)cc2)c1`, the inhibition was 8.11% (inactive).

`c1csc(-c2ccnc(Nc3ccc(N4CCOCC4)cc3)n2)c1`: the inhibition is 13.2% (inactive). To `Cc1cc(NCc2cccnc2)nc(-c2ccc(C(N)=O)cc2)n1` belongs 1.31% (inactive). To `CC(C)n1c(N2CCOCC2)nc2c(Nc3ccc(Oc4ccccc4)cc3)ncnc21` belongs -3.94% (inactive); to `O=C(NCCOc1ccccc1)c1cnc(Nc2cccnc2)s1`, 4.63% (inactive); to `COc1cc2nc(Nc3ncccn3)nc(Nc3cc(OC)c(OC)c(OC)c3)c2cc1OC`, 14.3% (inactive).

For `Cc1ccc(C(=O)N2CCCC(Nc3cccc4cncc(C)c34)C2)cc1F` (stereo not given), the inhibition was -24.3% (inactive).

`c1nc(Nc2ccc(N3CCOCC3)cc2)cc(N2CCOCC2)n1`: the inhibition is 3.52% (inactive). With `c1ccc2[nH]c(CNc3ncnc4nc(Nc5ccncn5)[nH]c34)nc2c1` the figure was -8.27% (inactive); with `CC(C)n1cnc2c(NC3CCN(Cc4ccccc4)CC3)nc(Nc3ccc(N4CCOCC4)cc3)nc21`, 45% (active). `CN1CCN(c2ccc(-c3cc(Nc4ccc(N5CCOCC5)cc4)nc(N)n3)cc2)CC1`: the inhibition is 17.6% (inactive). Take `CCCNc1nc(-c2cccc(C(C)=O)c2)ncc1C`: the inhibition was -6.63% (inactive).

In the case of `Cc1nn(C)c(C)c1-c1nc(NCCc2ccc(O)cc2)c2ncn(CCN3CCCC3=O)c2n1`, the inhibition is -10.9% (inactive). With `Cc1[nH]ncc1-c1ccc(NC(=O)CCc2ccccc2)cc1` the figure was 1.62% (inactive); with `CCN(CC)C(=O)C1CCCN(c2nc(NCc3cccc(C(F)(F)F)c3)c3cc(OC)c(OC)cc3n2)C1` (stereo not given), 3.43% (inactive). For `CC(C)C[C@H](O)C(=O)NC1CCC(Nc2ccc3[nH]ncc3c2)CC1` (stereo not given in full), the inhibition was -17% (inactive). To `c1ccc(Nc2nccc(Nc3ccc(N4CCOCC4)cc3)n2)cc1` belongs 25.1% (inactive); to `CC(=O)c1cccc(-c2ccc(C(=O)Nc3ccccc3)s2)c1`, -3.18% (inactive); to `CC(=O)Nc1ccc(Nc2ccnc(N3CCC(N4CCOCC4)CC3)n2)cc1`, -0.1% (inactive). To `O=C(Nc1ccc(N2CCOCC2)cc1)c1cccc(N2CCC(N3CCOCC3)CC2)n1` belongs 13.2% (inactive). To `CCNc1nc(Nc2cc(OC)c(OC)c(OC)c2)c2ncn(-c3ccsc3)c2n1` belongs 8.63% (inactive); to `O=C(NCc1ccccc1)c1ccnc(Nc2nccc3ccccc23)c1`, -2.15% (inactive).

Regarding `CN(C)c1cccc(Nc2ncc(C(=O)Nc3ccc4c(c3)OCO4)s2)c1`, the inhibition was 24.2% (inactive).

For `c1ccc(OCCNc2cc(NCc3ccc4c(c3)OCO4)ncn2)cc1`, the inhibition is 11.6% (inactive). To `COc1cc(NC(=O)c2cnc(-c3ccccc3)s2)cc(OC)c1OC` belongs 15% (inactive); to `FC(F)(F)c1cccc(CNc2nc(Nc3ccc(N4CCOCC4)cc3)nc3c2ncn3-c2ccsc2)c1`, 41.6% (active). To `O=C(NCc1nc2ccncc2[nH]1)c1c(F)cccc1F` belongs -12.1% (inactive); to `COc1cc2nc(Cl)nc(NC3CC3)c2cc1OC`, -7.49% (inactive).

Regarding `NC(=O)c1cccc(N2CCCC2CO)n1` (stereo not given), the inhibition was 1.37% (inactive).
